Results taken from PubChem BioAssay AID1042 (National Center for Advancing Translational Sciences (NCATS), 2008).
Results filed as inconclusive are left out. Activity calls are given as the source filed them.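 Rule for the calls: active = raised CDH13 expression over DMSO controls, judged by fold change in triplicate runs, no set cutoff; inconclusive = doubtful CDH13 rise, criteria not stated; inactive = no rise, falls in expression ignored.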

Assay: CDH13 Derepression/Induction Secondary Assay for qHTS Assay for Epigenetic Modulators
Conditions: H358 cells, CDH13 mRNA qPCR, 72 h; active compounds read high
From the text: NIH Molecular Libraries Screening Centers Network [MLSCN] NIH Chemical Genomics Center [NCGC] MLSCN Grant: 1 X01 MH079860-01 Assay Provider: Elisabeth D. Martinez, University of Texas SW Medical Center NCGC Assay Overview: This secondary assay characterizes selected actives identified in the qHTS of the Locus Derepression (LDR) assay (PubChem AID 597). The LDR assay detects the derepression of a GFP reporter that is stably integrated in a region of the genome of murine c127i mammary cells that is presumably silenced. Compounds that cause derepression of the locus to express GFP are identified by enumerating GFP positive cells using a laser-scanning microplate cytometer. Selected LDR actives were assayed for the induction of CDH13 gene expression, a gene silenced by methylation of its promoter. Treatment of cells with DNA methyltransferase inhibitors, like 5-azadeoxycytidine, or with HDAC inhibitors, like trichostatin A, induce CDH13 gene expression. Compounds active in this assay may modulate components involved in DNA methylation, histone acetylation or gene transcription.
NCGC Assay Protocol Summary Exponentially growing H358 non-small cell lung cancer cells were treated daily with fresh media containing the indicated concentrations of compounds for 72 hr. Cellular RNA was extracted, quantified, DNAse treated and reverse transcribed. The resulting cDNA was amplified in TaqMan real time quantitative PCR assays (Applied Biosystems) containing validated primers specific for CDH13 (Hs00169908.m1). Reactions were performed on an ABI Prism 7900HT, with an initial 2 min preincubation at 50 C, followed by 10 min at 95 C and then 40 cycles of 95 C for 15 seconds and 60 C for 1 min. GAPDH and 18S ribosomal RNA were used as references. Gene expression was measured by fold-induction over control DMSO-treated samples (36-37 average cycle time). Increases corresponded to at least 2-3 cycle time differences over DMSO controls, which were in the measurable range. Decreases in expression were considered insignificant as measurement of the DMSO samples were at the low limit of detection. Reactions were run in triplicate and error bars represent standard deviations. For further details, see R.L. Johnson, W. Huang, A. Jadhav, C.P. Austin, J. Inglese, E.D. Martinez, A Quantitative High-Throughput Screen Identifies Potential Epigenetic Modulators of Gene Expression, Analytical Biochemistry (2007), doi: 10.1016/j.ab.2007.12.028

Fold change, inactive:
CCN1CSC(=S)N(CC)C1 1, O=C(CSc1cccc2cccnc12)N1CCCC1 1, O=C(CSc1cccc2cccnc12)NCc1ccccc1 2, CN(C)C(=O)CSc1cccc2cccnc12 1

Fold change, active:
CC(C)C(=O)NC(c1ccco1)c1ccc2cccnc2c1O (stereo not given) 12, Nc1ncn([C@H]2C[C@H](O)[C@@H](CO)O2)c(=O)n1 9, CC(C)C(=O)NC(c1ccco1)c1cc([N+](=O)[O-])c2cccnc2c1O (stereo not given) 9, O=Nc1ccc(O)c2ncccc12 85, CN1CCN(Cc2cc(Cl)c3cccnc3c2O)CC1 10, CC(/C=C/C(=O)NO)=C\[C@@H](C)C(=O)c1ccc(N(C)C)cc1 256
